This assay concerns H9c2. Kind of assay: cardiomyocyte survival under oxidative or metabolic stress – cell-based, panel, H9c2 and HL-1, ATP luminescence, set 2, SAR follow-up (AID 651871).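 Further: cells exposed to stressor for 2 h before ATP readout; reference of the scale not given here.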 As to conditions: H9c2/HL-1 cardiomyocytes, 2-deoxyglucose stress, with 2-deoxyglucose; run 7, at 79 µM (top of the series).

“And” between values parts separate entries of the source, which are not always exact repeats. Equal values may be shown once.

For `CCOC(=O)c1cccc(NC(=O)CNC(=O)c2cc(-c3cc(OC)c(OC)c(OC)c3)nc3ccccc23)c1`, the activity (protection/inhibition) was determined as 77%.
Consider `COc1ccc2c(c1OC)C(=O)N1c3ccccc3C(=O)N(Cc3cccc(Cl)c3Cl)C21` (stereo not drawn), for which the activity (protection/inhibition) is 73.7% and 71.7% and -5.58%.
Consider `COc1ccc2nc(-c3cc(OC)c(OC)c(OC)c3)cc(C(=O)NCC(=O)Nc3ccc(C(C)=O)cc3)c2c1`, for which the activity (protection/inhibition) was 66.5%.

(Values after PubChem BioAssay AID651871 (Sanford-Burnham Center for Chemical Genomics, 2012).)
